PubChem BioAssay AID1159580 (chemical genetic matrix, 2015)
Hit rate of the full screen: of about 5,500 compounds, about 2,000 (36%) were called active. Another 18% or so got no clear call; they are omitted. Cut-off read from the data, not from the text of the source: active = normalized growth mostly below about 0.91 (no sharp cut-off); inconclusive = no clear call, values can overlap the other calls; inactive = mostly above about 0.92. This is one part of the list.

Experiment: chemical genetic growth profiling, strain panel (AID 1159580);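 note: tested at 20 µM; growth read once vehicle control cultures reached saturation at 30 °C; 1 = growth at the plate median or of vehicle wells; lower values mean less growth of the strain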
Conditions: growth OD
[1] = S. cerevisiae deletion strains, locus YAL013W, strain DEP1, active compounds read low
[2] = S. cerevisiae deletion strains, locus YBR229C, strain ROT2, active compounds read low
[3] = S. cerevisiae deletion strains, locus YDL101C, strain DUN1, active compounds read low
[4] = S. cerevisiae deletion strains, locus YDL134C, strain PPH21, active compounds read low
[5] = S. cerevisiae deletion strains, locus YDR150W, strain NUM1, active compounds read low
[6] = S. cerevisiae deletion strains, locus YEL061C, strain CIN8, active compounds read low
[7] = S. cerevisiae deletion strains, locus YGR078C, strain PAC10, active compounds read low
[8] = S. cerevisiae deletion strains, locus YGR229C, strain SMI1, active compounds read low
[9] = S. cerevisiae deletion strains, locus YHR030C, strain SLT2, active compounds read low
[10] = S. cerevisiae deletion strains, locus YHR087W, strain rtc3, active compounds read low
[11] = S. cerevisiae deletion strains, locus YJL187C, strain SWE1, active compounds read low
[12] = S. cerevisiae deletion strains, locus YJR043C, strain POL32, active compounds read low
[13] = S. cerevisiae deletion strains, locus YJR075W, strain HOC1, active compounds read low
[14] = S. cerevisiae deletion strains, locus YLR039C, strain RIC1, active compounds read low
[15] = S. cerevisiae deletion strains, locus YLR058C, strain SHM2 (second series), active compounds read low
[16] = S. cerevisiae deletion strains, locus YLR085C, strain ARP6, active compounds read low
[17] = S. cerevisiae deletion strains, locus YLR262C, strain YPT6, active compounds read low
[18] = S. cerevisiae deletion strains, locus YML094W, strain GIM5, active compounds read low
[19] = S. cerevisiae deletion strains, locus YMR219W, strain ESC1, active compounds read low
[20] = S. cerevisiae deletion strains, locus YMR263W, strain SAP30, active compounds read low
[21] = S. cerevisiae deletion strains, locus YMR307W, strain GAS1, active compounds read low
[22] = S. cerevisiae deletion strains, locus YNL153C, strain GIM3, active compounds read low
[23] = S. cerevisiae deletion strains, locus YNL298W, strain CLA4 (second series), active compounds read low
[24] = S. cerevisiae deletion strains, locus YNL322C, strain KRE1, active compounds read low
[25] = S. cerevisiae deletion strains, locus YNR030W, strain Alg12, active compounds read low
[26] = S. cerevisiae deletion strains, locus YOL006C, strain TOP1, active compounds read low
[27] = S. cerevisiae deletion strains, locus YPL055C, strain LGE1, active compounds read low
[28] = S. cerevisiae deletion strains, locus YPL241C, strain CIN2, active compounds read low
[29] = S. cerevisiae deletion strains, locus YPR135W, strain CTF4, active compounds read low

Measured: normalized growth

Cc1cc(C)c(CSCCNC(=O)Nc2ccc(F)cc2F)c(C)c1
active: [16] 1.28 [resistant]
inactive: [1] 1.02 | [2] 1.01 | S. cerevisiae deletion strains, locus YCL061C, strain MRC1, active compounds read low 1.03 | [3] 1.03 | [4] 1.01 | [5] 0.942 | [6] 1.01 | [7] 1.03 | [8] 1.02 | [9] 1.08 | [10] 1.02 | [11] 1.03 | [12] 1.02 | [13] 1.03 | S. cerevisiae deletion strains, locus YKL190W, strain CNB1, active compounds read low 1.02 | [14] 1.05 | [15] 1.02 | [17] 1.03 | [18] 1.04 | [19] 1.01 | [20] 0.937 | [21] 1.29 | [22] 1.01 | [23] 1.03 | [24] 1.02 | [25] 1.04 | [26] 1.18 | [27] 0.908 | [28] 1.13 | [29] 1.11

COc1ccccc1NC(=O)NCCSCc1ccccc1Cl
inactive: [1] 0.979 | [2] 0.981 | [3] 1.03 | [4] 0.978 | [5] 0.968 | [6] 0.983 | [7] 0.993 | [8] 0.984 | [9] 0.877 | [10] 0.976 | [11] 1.01 | [12] 1.01 | [13] 1.01 | [14] 0.887 | [15] 1 | [16] 1.07 | [17] 0.931 | [18] 0.963 | [19] 0.988 | [20] 1.01 | [22] 1.01 | [23] 0.974 | [24] 0.985 | [25] 0.971 | [26] 0.954 | [27] 0.927 | [28] 1.04 | [29] 0.88 | S. cerevisiae strains, strain wild type, active compounds read low 0.978

CC(C)[C@@]1(NC(=O)[C@@H]2C[C@@H]3c4cccc5[nH]cc(c45)C[C@H]3N(C)C2)O[C@@]2(O)[C@@H]3CCCN3C(=O)[C@H](Cc3ccccc3)N2C1=O
inactive: [1] 0.941 | S. cerevisiae deletion strains, locus YAL040C, strain CLN3, active compounds read low 0.972 | S. cerevisiae deletion strains, locus YCL061C, strain MRC1 (second series), active compounds read low 0.974 | S. cerevisiae deletion strains, locus YDR363W, strain ESC2, active compounds read low 0.945 | S. cerevisiae deletion strains, locus YER002W, strain NOP16, active compounds read low 0.981 | [7] 0.996 | [21] 0.985 | S. cerevisiae deletion strains, locus YNL175C, strain NOP13, active compounds read low 0.987 | S. cerevisiae deletion strains, locus YNL197C, strain WHI3, active compounds read low 1.02 | S. cerevisiae deletion strains, locus YNL224C, strain SQS1, active compounds read low 1 | [24] 0.924 | S. cerevisiae deletion strains, locus YOR083W, strain WHI5 (second series), active compounds read low 1 | [27] 0.91 | [28] 0.985
